Measured values reported in PubChem BioAssay (NCI).
This is part of a sample that, as a whole, favours compounds with a hit. Of some 83,000 tested, about 20% had one in any assay.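 48-hour exposure, single concentration, 96-well plates; percent growth endpoint where 0 means no net growth. Active: below 10.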 Active and inactive are the calls of the source.

What was measured:
Test in all cases: NCI-60 one-dose screen, 48 h (100 = growth as untreated, 0 = no growth, -100 = all killed)
Conditions in all cases: 10 µM unless noted
[1] = test system: NCI-H23 lung
[2] = test system: NCI-H226 lung
[3] = test system: NCI-H322M lung
[4] = test system: NCI-H460 lung
[5] = test system: HOP-92 NSCLC
[6] = test system: NCI-H522 lung
[7] = test system: A549/ATCC NSCLC
[8] = test system: 786-0 renal
[9] = test system: COLO 205 colon
[10] = test system: DU-145 prostate
[11] = test system: K-562 leukemia
[12] = test system: MALME-3M melanoma
[13] = test system: MDA-MB-231 breast
[14] = test system: RXF 393 renal
[15] = test system: SF-268 CNS
[16] = test system: SF-295 CNS
[17] = test system: SF-539 CNS
[18] = test system: UACC-257 melanoma
[19] = test system: M14 melanoma

Measured: growth

Oc1ccc(N=Nc2nccs2)c(O)c1
inactive: [1] 81.2% | [2] 89.6% | [3] 74.4% | [4] 31.2% | [5] 61.7% | [6] 41.5% | [7] 52.2% | [8] 36.8% | [9] 24.8% | [10] 64% | [11] 44% | [12] 92.9% | [13] 54.9% | [14] 90% | [15] 51.5% | [16] 40.3% | [17] 86.1% | [18] 99.5% | [19] 68%

CC1(C)NCCC[C@]2(C)[C@H]3C=CC4=C5C[C@](C)(CO)CC[C@]5(C)CC[C@@]4(C)[C@]3(C)CC[C@@H]12
active: [1] -84.9% [100 µM] | [2] -59.1% [100 µM] | [3] -99.7% [100 µM] | [4] -81.6% [100 µM] | [5] -76.4% [100 µM] | [6] -75.6% [100 µM] | [7] -66.5% [100 µM] | [8] -72% [100 µM] | [9] -55.9% [100 µM] | [10] -89.5% [100 µM] | [11] -25.4% [100 µM] | [12] -82.6% [100 µM] | [13] -94% [100 µM] | [14] -70.4% [100 µM] | [15] -69.9% [100 µM] | [16] -90.1% [100 µM] | [17] -93.3% [100 µM] | [18] -80.5% [100 µM] | [19] -82.1% [100 µM]

COc1cc(-c2nc(SCCC(C)C)nc(Nc3ccccc3)c2C#N)cc(OC)c1OC
inactive: [1] 97.1% | [2] 101% | [3] 103% | [4] 101% | [5] 86.8% | [6] 80.6% | [7] 91.5% | [8] 91.7% | [9] 99.1% | [10] 97.1% | [11] 93.7% | [12] 104% | [13] 59.8% | [14] 114% | [15] 95.9% | [16] 100% | [17] 96.2% | [18] 107% | [19] 100%

COc1ccc2nc3ccccc3c(NCCNCCO)c2c1
inactive: [11] 18.9%
active: [1] -40.3% | [2] -10.8% | [3] -25% | [4] -41.3% | [5] -10.7% | [6] -48.7% | [7] -27% | [8] 3.89% | [9] -75.3% | [10] -31.2% | [12] -65.5% | [13] -18.9% | [14] -63% | [15] -27.9% | [16] -18.4% | [17] -11.1% | [18] -50% | [19] -87.3%

COCc1nc2ccccc2[nH]1
inactive: [1] 103% | [2] 100% | [3] 100% | [4] 106% | [5] 100% | [6] 96.3% | [7] 100% | [8] 99.4% | [9] 109% | [10] 113% | [11] 99% | [12] 98.7% | [13] 100% | [14] 117% | [15] 108% | [16] 95.1% | [17] 92.8% | [18] 104% | [19] 100%

Cn1cc(-c2noc(-c3cn(C)c4ncc(F)cc34)n2)c2cc(Cl)ccc21
inactive: [1] 81.3% | [2] 95.7% | [3] 50.3% | [6] 74.2% | [7] 33.9% | [9] 55.5% | [10] 80.3% | [11] 77.2% | [12] 48.1% | [13] 52.7% | [14] 78% | [15] 69.2% | [16] 41.6% | [17] 46% | [18] 96.5% | [19] 78.6%
active: [4] 2.39% | [8] 9.09%

CC1=CCc2ccccc21
inactive: [1] 97.6% | [2] 95.3% | [3] 91.3% | [4] 99.8% | [5] 82% | [6] 90.5% | [7] 97.1% | [8] 103% | [9] 105% | [10] 111% | [11] 94.1% | [12] 101% | [13] 94.5% | [14] 111% | [15] 110% | [16] 101% | [17] 112% | [18] 105% | [19] 105%

COC(=O)c1c(C)[nH]c(/C=C2\N=C(c3ccc[nH]3)C=C2OC)c1C
active: [2] -16% | [3] -2.96% | [4] 4.82% | [5] -41.8% | [6] -60.1% | [7] -24.4% | [8] -27.7% | [9] -54.2% | [10] 9.5% | [11] 4.3% | [12] -69.3% | [13] -40.2% | [14] -33.9% | [16] -56.7% | [17] -59.7% | [18] -49% | [19] -24%
inactive: [1] 10% | [15] 18.3%

COc1ccc2c(c1)c(-c1noc(C(=O)c3cn(C)c4ncc(Br)cc34)n1)cn2C
inactive: [1] 30.1% | [2] 26.6% | [3] 92.9% | [4] 76.7% | [6] 67.9% | [7] 28.1% | [8] 59% | [9] 68.4% | [10] 50.4% | [11] 71% | [12] 28.1% | [13] 25.4% | [14] 27.9% | [15] 62.8% | [16] 89% | [17] 25.7% | [18] 92.8% | [19] 91.3%
active: [5] 7.92%

COC(=O)c1cc(O)c2c(c1C(=O)OC)C[C@H]1[C@@H]3CC=C4C[C@@H](O)CC[C@]4(C)[C@H]3CC[C@]21C
active: [8] -56.1% | [13] 2.21% | [14] -60.6% | [16] -14.5% | [17] 8.9%
inactive: [1] 46% | [2] 70.6% | [3] 66% | [4] 64.6% | [5] 18.6% | [6] 50% | [7] 38.5% | [9] 83.1% | [10] 79% | [11] 20% | [12] 28.3% | [15] 66.8% | [18] 14.3% | [19] 11.6%

O=C(NNc1ccc(-c2ccccc2)nn1)c1ccccc1
inactive: [1] 99.6% | [2] 102% | [3] 94.7% | [4] 100% | [5] 91.6% | [6] 97.8% | [7] 106% | [8] 93.3% | [9] 107% | [10] 104% | [11] 92.2% | [12] 100% | [13] 97.4% | [14] 110% | [15] 95% | [16] 94.3% | [17] 102% | [18] 103% | [19] 98.8%

COc1ccc(C(=O)c2nccc3cc(OC)c(OC)cc23)cc1OC
inactive: [1] 51.9% | [2] 97% | [3] 120% | [4] 103% | [5] 78.5% | [6] 33.4% | [7] 98.3% | [8] 109% | [9] 126% | [10] 104% | [11] 103% | [12] 103% | [13] 85% | [14] 99.4% | [15] 89.3% | [16] 92.6% | [17] 94.3% | [19] 89.3%
active: [18] -11.2%

O=C1C(Cl)=C(Nc2ccc3cn[nH]c3c2)C(=O)c2ccccc21
active: [1] -70.1% | [2] -4.83% | [3] -27.4% | [4] 4.67% | [5] -80.4% | [6] -84.7% | [8] -99.4% | [9] -85.5% | [10] -100% | [11] -50% | [12] -88.7% | [13] -50.3% | [14] -95.9% | [15] -98.7% | [16] 5.88% | [19] -83.8%
inactive: [7] 39.7% | [17] 10.5% | [18] 19.3%

COc1ccc(OC)c([N+](=O)[O-])c1C(=O)CNC(C)=O
inactive: [1] 105% | [2] 101% | [3] 105% | [4] 107% | [5] 89.9% | [6] 95.7% | [7] 100% | [8] 103% | [9] 114% | [10] 109% | [11] 103% | [12] 112% | [13] 98.4% | [14] 101% | [15] 102% | [16] 95.2% | [17] 101% | [18] 105% | [19] 107%

COc1ccc2c3ccnc(C(F)(F)F)c3n(CCCCN)c2c1
active: [5] -22.3%
inactive: [1] 54.6% | [2] 52.4% | [3] 65.3% | [4] 47.1% | [6] 11.4% | [7] 77% | [8] 54.5% | [9] 10.7% | [10] 71.4% | [11] 71.1% | [12] 43.7% | [13] 41.5% | [14] 49.8% | [15] 67.5% | [16] 59.7% | [17] 34.6% | [18] 37.9% | [19] 23.6%

C=C(C)[C@@H]1CC[C@]2(C)[C@H](C(=O)C=C3[C@@H]4C[C@](C)(C(=O)N5CCN(C)CC5)CC[C@]4(C)CC[C@]32C)[C@@]1(C)CCC#N
active: [1] -73.6% [100 µM] | [2] -68.4% [100 µM] | [3] -98.6% [100 µM] | [4] -89.9% [100 µM] | [5] -45.6% [100 µM] | [6] -68.9% [100 µM] | [7] -67.3% [100 µM] | [8] -85.5% [100 µM] | [9] -69.4% [100 µM] | [10] -51.6% [100 µM] | [11] -4.62% [100 µM] | [12] -86.5% [100 µM] | [13] -92.4% [100 µM] | [14] -86.4% [100 µM] | [15] -76.2% [100 µM] | [16] -88% [100 µM] | [17] -92% [100 µM] | [18] -77.1% [100 µM] | [19] -62.6% [100 µM]

c1ccc2c(c1)CN(CCCN1CCOCC1)C2
inactive: [1] 99.6% | [2] 96.2% | [3] 99.7% | [4] 103% | [5] 126% | [6] 98.3% | [7] 96.8% | [8] 102% | [9] 108% | [10] 107% | [11] 104% | [12] 99.7% | [13] 107% | [14] 117% | [15] 103% | [16] 97.9% | [17] 98.9% | [18] 93.9% | [19] 97%
